# Screening data (PubChem BioAssay)
# HCMV inh: blocks human cytomegalovirus replication; HFF cells, HCMV-luciferase reporter, 72 h; hits give low values; activity change, negative = inhibition, % at 57.5 µM; 410,000 compounds, 4.5% hits; AID 1259415; in the data active = activity change below about -60%; inconclusive = no clear call, values can overlap the other calls; inactive = above about -39%
#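 Steps: HFFs plated, 16 h 37C; compounds added; HCMV-luciferase added to MOI 1 PFU/cell; 72 h 37C; OneGlo reagent, 5 min room temperature; luminescence read, normalized to controls.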
# FMDV inh: antivirals against foot and mouth disease virus; FMDV antiviral cell-based qHTS; Potency, µM (top dose mostly 57.9 µM), without a hit: at the highest dose activity change, negative = inhibition, actives largely listed as inhibitors; 410,000 compounds, 1.2% hits; calls by dose curve; tested in HEK293T cells; also: read-out not given here; potency is read from the fitted curve at half-maximal effect; nearly all actives have a fitted effect of over 45% in size
# MARV entry inh: inhibitors of Marburg virus binding or cell entry; AID 540276; Marburg virus pseudotyped entry inhibition, cell reporter; 300,000 compounds, 1.8% hits; Potency, µM (doses to about 37.8 µM), without a hit: top-dose activity change, negative = inhibition, usual class: inhibitors; calls by dose curve; tested in HEK293 cells; also: potency is read from the fitted curve at half-maximal effect
# VACV Venus inh: inhibitors of vaccinia virus (Venus reporter). Vaccinia virus Venus reporter expression, fluorescence. Potency, µM (titrated, usually from 36.5 µM), for inactives: at the top dose activity change, negative = inhibition, most hits filed as inhibitors. 330,000 compounds, 0.46% hits. AID 720580; calls by dose curve; tested in A549 cells; also: potency is read from the fitted curve at half-maximal effect; nearly all actives have a fitted effect of over 30% in size
# Lassa entry inh: Lassa virus entry inhibition | 300,000 compounds, 1.2% hits | AID 540256 | Lassa virus pseudotype entry inhibition, cell reporter | Potency, µM (top dose mostly 37.9 µM), for the others: top-dose activity change, negative = inhibition, usual class: inhibitors; calls by dose curve; tested in HEK293 cells; also: potency is read from the fitted curve at half-maximal effect; nearly all actives have a fitted effect of over 50% in size
# Vaccinia mCherry: inhibitors of vaccinia virus infection (mCherry reporter signal). Potency, µM (top dose mostly 36.5 µM), for the others: at the highest dose activity change, negative = inhibition, hits mostly inhibitors. Vaccinia virus mCherry reporter infection, fluorescence. AID 720579. 310,000 compounds, 0.63% hits; calls by dose curve; tested in A549 cells; also: potency is read from the fitted curve at half-maximal effect; nearly all actives have a fitted effect of over 35% in size
# * marks the source's active call; other numbers are inactive results; i = inactive; ? = inconclusive; nt = no result given; [ ] = another dose, or the depositor's remark. Hits are enriched below; roughly 6.5% of the tested compounds scored in any of these assays. % is scaled to controls: 0 for no effect and ±100 for the full control effect.
SMILES,HCMV inh,FMDV inh,MARV entry inh,VACV Venus inh,Lassa entry inh,Vaccinia mCherry
Cc1ccc(Cl)cc1N1CCN(C(c2ccc(F)cc2)c2nnc(-c3ccccc3)o2)CC1 (stereo not given),-5,-4%,?,-9%,-26%[46.1 µM],-11%
CSC1=NC=C(C#N)C2=NC(c3c(Cl)cccc3Cl)NN12 (stereo not given),nt,40µM*,nt,-5%,nt,8%
Nc1[nH]c(=O)nc2nnsc12,nt,nt,nt,3%,nt,-12%
CCN(CC)S(=O)(=O)c1ccc(C(=O)NN(C)C2=NS(=O)(=O)c3ccccc32)cc1,-19,2%,0%[46.1 µM],-4%,10%[46.1 µM],-1%
Cc1ccc2c(c1)CN(CCC(=O)NCc1cc(C)n(C)n1)CC(C)O2 (stereo not given),nt,-6%,nt,-11%,nt,-17%
COC(=O)c1scc(C)c1NC(=O)Nc1ccccc1,-99*,-13%,-3%[46.1 µM],-4%,1%,nt
Cc1cc(C)nc(N2C(=O)CC(Cc3ccc(Cl)cc3)C2=O)n1 (stereo not given),-101*,-13%,9%[46.1 µM],-6%,-15%,i
O=c1c2ccccc2nc(/C=C/c2cc(Br)ccc2O)n1CCO,-98*,?,nt,nt,nt,nt
O=C(OCCOc1cccc(Cl)c1)c1cc(S(=O)(=O)N2CCCCC2)ccc1N1CCOCC1,-88*,?,?,?,?,?
COc1ccc(-n2c(C)cc(C(=O)CN3C(=O)c4ccccc4C3=O)c2C)cc1,?,32%,?,-14%,27%,-2%
CN(C)CC/C=C1/c2ccc(F)cc2Sc2ccc(Cl)cc21,-3,-14%,13µM*,3%[7.34 µM],?,-1%[7.34 µM]
C[C@@H](NC(=O)c1[nH]cnc1C(=O)Nc1ccc(Cl)cc1)c1ccccc1,-70*,-4%,nt,?,nt,?
Cc1cc(Cl)c(OCCOCCN2CCC(C)CC2)c(Br)c1,?,-13%,6.5µM*,-14%,?,-25%
O=C(CSc1oc(-c2ccc(F)cc2)nc1S(=O)(=O)c1ccccc1)NCC1CCCO1 (stereo not given),-64*,-12%,?,-12%,-20%,-14%
O=C(Nc1ccc(Cl)cc1)c1nc[nH]c1C(=O)NCc1ccccc1,-74*,-27%,nt,?,nt,?
Cc1ccc([N+](=O)[O-])cc1N=Nc1c(C)[nH]n(C(N)=S)c1=O,15,8%,nt,nt,nt,nt
Cc1ccc(C(=O)Nc2ncc3c(Cl)cccc3n2)cc1,-90*,10µM*,?,-18%,?,-9%
COc1cc2c(CCNC(C)=O)c[nH]c2cc1Cl,-92*,-14%,?,-9%,0%,-14%
O=C(CN1CCCC1)Nc1ccc(Oc2ccc(NC(=O)CN3CCCC3)cc2)cc1,-18,-14%,2.1µM*,-7%,13µM*,i
C[C@@H]1CN(Cc2ccc3c(c2)CN(Cc2cccc4cccnc24)CCO3)C[C@H](C)O1,nt,2%,nt,-1%,nt,-7%
CC(=O)N1c2ccc(S(=O)(=O)NCC3CCC(C(=O)Nc4ccc(F)cc4)CC3)cc2CC1C (stereo not given),-26,35µM*,nt,-23%,?,-18%
CN(C)C(=O)c1ccc(-c2ccc3ncnc(NC4CCNCC4)c3c2)cc1,nt,3%,nt,-6%,nt,1%
COc1cccc(-c2nc(SCC(=O)NC3CCCC3)c(-c3ccc(F)cc3)[nH]2)c1,-22,-13%,-14%[46.1 µM],-14%,?,-6%
O=c1[nH]c(-c2ccccn2)nc2ccccc12,-106*,-15%,?,-17%,?,nt
COc1cccc(Nc2cc3c(cn2)cc(-c2cnn(C)c2)n3C)c1,-15,nt,nt,nt,nt,nt
SMILES,HCMV inh,FMDV inh,MARV entry inh,VACV Venus inh,Lassa entry inh,Vaccinia mCherry
Cc1c(O)ccc2c(CN3CCN(CCO)CC3)cc(=O)oc12,18,-17%,34%,-15%,10%,?
c1ccc(Cn2c3ccccc3c3nnc(SCCN4CCCCC4)nc32)cc1,-60*,-25%,-14%[46.1 µM],-2%,5%,-5%
COc1cc(CNc2ccc3[nH]c(=O)[nH]c3c2)cc(Cl)c1OCc1ccccc1F,?,?,?,-8%,-6%[46.1 µM],?
CN1C2CCC1/C(=C/c1ccccn1)C(=O)/C2=C\c1ccccn1,-101*,4µM*,1.3µM*,6.3µM*,2.3µM*,2.5µM*
O=C(Oc1c(-c2ccccc2)c(=O)n2c3c(cccc13)CC2)c1ccccc1,16,-17%,?,-26%,-27%[46.1 µM],-29%
Clc1ccc(C(Cn2ccnc2)OCc2c(Cl)cccc2Cl)c(Cl)c1 (stereo not given),-64*,?,nt,-24%,nt,-11%
O=C1CN(C(=O)Nc2ccccc2Cl)C(c2ccccc2)c2c(sc3c2CCCC3)N1 (stereo not given),-36,-20%,-4%[46.1 µM],-11%,-23%[46.1 µM],-7%
COc1ccc(F)cc1S(=O)(=O)N1CCC(C(N)=O)CC1,-15,2%,-5%[46.1 µM],13µM*,-15%,?
COc1ccc2c(c1)c(=O)c(S(=O)(=O)c1ccc(Cl)cc1)cn2Cc1cc(C)ccc1C,-11,?,12%[46.1 µM],-6%,8%[46.1 µM],1%
COc1ccccc1-c1c(C(F)(F)F)oc2cc(OS(C)(=O)=O)ccc2c1=O,30,32µM*,?,-16%,?,-16%
CCCc1c(CC)c(=N)c2ccccc2n1C,-87*,?,-12%,-23%,-18%[14.3 µM],-22%
COc1ccc(O[C@H]2C=C[C@@H](c3ccccc3)O[C@H]2COC(=O)NCc2cccc3ccccc23)cc1,nt,nt,-28%[14.2 µM],nt,nt,nt
COc1cc(-c2nnc(SC/C=C/c3ccccc3)n2N)cc(OC)c1OC,24,?,?,11%,0%,6%
O=C(CSc1ccc2nnc(-c3ccc(Cl)cc3)n2n1)N1CCCc2ccccc21,-34,?,-6%,-7%,18%,-14%
COc1ccc2c(Sc3ccccc3)c(C(=O)NCCc3ccc(Cl)cc3)[nH]c2c1,15,-11%,?,-16%,14%[46.1 µM],-14%
COc1cccc(/C=C/C(=O)c2ccc3c(c2)OCO3)c1OC,nt,26%,-18%,?,14%,13µM*
COc1cc(C)c(CN2C[C@H](Sc3ccccn3)C[C@H]2C(=O)N(C)C)cc1C,nt,4%,nt,-10%,nt,0%
Cc1ccc2cc(CN(Cc3cccs3)C(=O)c3ccco3)c3nnnn3c2c1C,nt,nt,7%,nt,1%,nt
CN[C@H]1C[C@H]2c3[nH]c4ccc(-c5ccc(OC)cc5)cc4c3CCN2C(=O)[C@H]1[C@H](C)O,-103*,?,nt,13µM*,nt,?
Cc1ccc(-c2noc(CCC(=O)Nc3cc(C)ccn3)n2)cc1,-71*,-14%,-10%[46.1 µM],-14%,0%,nt
O=C(CN1N=C(c2ccc(Cl)cc2)CCC1=O)NCc1ccc(F)cc1,88,-12%,nt,-6%,11%[46.1 µM],-6%
COc1ccc2nc(Nc3nc(CSc4nnc(C)s4)cc(=O)[nH]3)nc(C)c2c1,nt,nt,17%,nt,11%,nt
O=C(C1CCN(CCCc2ccccc2)CC1)N(CCc1ccccc1)Cc1ccccc1,-25,-14%,?,?,11µM*,?
O=C(Nc1cccc(Cl)c1)Nc1cc(S(=O)(=O)N2CCCCC2)ccc1Cl,-99*,?,4µM*,?,?,-25%
